aGal spleen mod – qHTS Assay for Inhibitors and Activators of Human alpha-Galactosidase From Spleen Homogenate; Alpha-galactosidase A (Homo sapiens), P06280; human spleen homogenate, 4MU-alpha-Gal fluorescence, 40 min; Potency, µM (series often up to 80 µM), without a hit: at the top dose activity change, negative = inhibition, hits mostly inhibitors; 240,000 compounds, 0.008% hits; AID 2107, 2009;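 also: potency is read from the fitted curve at half-maximal effect; 0% = enzyme with vehicle and -100% = no enzyme basal signal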
Target sequence (P06280 32-429 limits assumed): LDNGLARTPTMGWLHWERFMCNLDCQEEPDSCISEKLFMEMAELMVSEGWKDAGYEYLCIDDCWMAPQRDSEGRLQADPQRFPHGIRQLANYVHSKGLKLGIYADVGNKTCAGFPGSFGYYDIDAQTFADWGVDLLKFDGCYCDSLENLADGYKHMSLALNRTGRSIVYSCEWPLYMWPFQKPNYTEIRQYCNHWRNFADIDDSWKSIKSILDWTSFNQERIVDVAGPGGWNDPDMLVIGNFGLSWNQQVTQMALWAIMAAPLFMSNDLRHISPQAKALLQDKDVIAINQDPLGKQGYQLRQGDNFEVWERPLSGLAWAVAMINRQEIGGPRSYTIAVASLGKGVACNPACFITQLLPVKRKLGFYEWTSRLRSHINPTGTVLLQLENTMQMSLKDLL
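Fluorogenic readout (Ex 365/Em 440 nm) of 4-methylumbelliferone released from 1 mM 4-MU-alpha-galactoside by spleen homogenate, 40 min at 37C, pH 5.0. Data normalized to no-enzyme and enzyme controls; Hill-equation AC50 from compound titrations.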
GLA inh pH 4.5 – qHTS Assay for Inhibitors of Human alpha-Galactosidase at pH 4.5. Alpha-galactosidase A (Homo sapiens), P06280. purified enzyme, 4-MU-alpha-Gal fluorescence, pH 4.5. activity change, negative = inhibition, % at 105 µM. 230,000 tested, under 10 active. AID 1467, 2008;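 also: 0% = full activity with enzyme and -100% = basal without enzyme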
HTT aggregate – qHTS Multiplex Assay to Identify Dual Action Probes in a Cell Model of Huntington: Aggregate Formation (GFP) | 220,000 compounds, 1.1% hits | PC12 HttQ103-GFP aggregates, Acumen cytometry, 40 h | AID 1688, 2009 | Potency, µM (highest dose often 46.1 µM), for inactives: at the top dose activity change, negative = inhibition, usual class: inhibitors; also: potency is read from the fitted curve at half-maximal effect; % is scaled to controls: 0 for no effect and ±100 for the full control effect; nearly all actives have a fitted effect of over 60% in size
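Multiplexed with ATP-based cell death, this channel scores GFP aggregates in PC12 cells expressing inducible HTTex1-Q103-GFP. Induction used 100 nM tebufenozide; compounds were tested in concentration series.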
HTT ATP protect – qHTS Multiplex Assay to Identify Dual Action Probes in a Cell Model of Huntington: Cytoprotection (ATP). 230,000 compounds, 0.14% hits. Potency, µM (series often up to 56.4 µM), for the others: cytoprotection (ATP increase), hits mostly activators. PC12 HTT-Q103 induced, cytoprotection, ATP luminescence, 40 h; also: potency is read from the fitted curve at half-maximal effect; % of control where 0% means no effect; nearly all actives have a fitted effect of over 45% in size
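Compounds added alongside 100 nM tebufenozide, which induces toxic Q103 huntingtin exon 1-GFP in stable PC12 cells; surviving cells quantified by luminescent ATP measurement. Medium: phenol red-free DMEM, 5% equine and 5% calf serum.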
* = called active by the depositor; ? = inconclusive; nt = no result shown; [ ] = remark or other dose. In the library only some 1.2% were active in any assay of this set; here they are far more common. Calls follow the shape of the dose curve; as a rule, active = well fitted curve in the direction sought with a large enough effect; inconclusive = small, poorly fitted or top-dose-only effect, or another doubt; inactive = no such curve, though single readings can be large; an effect the other way counts as inactive or inconclusive.

SMILES | aGal spleen mod | GLA inh pH 4.5 | HTT aggregate | HTT ATP protect
CC(C)(C)[C@@]1(O)C[C@@H]2OC(=O)C[C@@]23C(=O)O[C@H]2OC(=O)[C@@H](O)[C@]231 | nt | nt | nt | -14%
CCCCCC[C@H]1C(=O)O[C@@H](C)[C@H](NC(=O)c2cccc(NC=O)c2O)C(=O)O[C@@H](C)[C@@H]1OC(=O)CC(C)C | nt | nt | nt | -4%
CC1CCC/C=C/C2CC(O)CC2C(O)/C=C/C(=O)O1 (stereo not given) | 2% | 10 | 1µM* | -80%
C[n+]1c(-c2ccccc2)cc(CCCCc2cc(-c3ccccc3)[n+](C)c(-c3ccccc3)c2)cc1-c1ccccc1 | -5% | -30 | 22µM* | 17%[10 µM]
O=C(COc1ccc2ccccc2c1)N1CCN(Cc2c[nH]c3ccccc23)CC1 | -13% | -7 | 10µM* | -59%[10 µM]
CCC(C(=O)O)C1CCC(C)C(C(C)C(O)C(C)C(=O)C(CC)C2OC3(C=CC(O)[C@@]4(CC[C@](C)(C5CC[C@@](O)(CC)C(C)O5)O4)O3)C(C)CC2C)O1 (stereo not given in full) | -6% | -17 | 1.4µM* | -308%
C=CCn1c(O)c(C(CC)=NCc2ccc3c(c2)OCO3)c(=O)[nH]c1=O | 11% | 5 | 6%[9.22 µM] | -5%[10 µM]
c1ccc(-c2ccccc2)cc1 | 3% | nt | nt | 28%
Cc1cc(OC(=O)c2ccco2)c2c3c(c(=O)oc2c1)CCCC3 | 2% | 2 | 13µM* | -82%
CCCCn1c(O)c(C(CC)=NCc2ccc3c(c2)OCO3)c(=O)[nH]c1=O | 6% | -3 | 25µM* | -18%
CCCCCCCSc1cc(OC)c(CCN(C)C)cc1OC | -1% | 1 | 10µM* | -117%
COc1cc2c(cc1OC)[C@]13CCN4CC5=CCO[C@@H]6CC(=O)N2[C@@H]1[C@H]6[C@@H]5C[C@H]43 | nt | nt | nt | 6%
C[C@@]12CC[C@H]3[C@@H](CCC4=CC(=O)CC[C@]43C)[C@H]1CCC2=O | nt | nt | nt | 7%[1.9 µM]
Cc1cc(C)cc(NC(=O)Cn2c(=O)oc3cc(S(=O)(=O)N4CC(C)CC(C)C4)ccc32)c1 (stereo not given) | -1% | -3 | ? | -70%
CC(C)OCCCNC(=O)c1c(N)n(Cc2cccs2)c2nc3ccccc3nc12 | ? | 14 | 28µM* | -28%
CCN1C[C@@]2(COC(=O)c3ccccc3N3C(=O)C[C@H](C)C3=O)CC[C@H](OC)[C@@]34[C@@H]5CC6[C@@H](OC)C[C@@](O)([C@H]5[C@H]6OC)C(O)([C@@H]13)[C@@H](OC)[C@H]24 | nt | nt | nt | 7%
CN[C@H]1[C@H](C)O[C@@H](O[C@@H]2C/C=C(/C)C/C(C)=C\C=C/CC[C@@H](C)CNC(=O)/C=C\C=C/[C@H]2C)C[C@@H]1O | nt | nt | nt | -88%[10 µM]

Screening data (PubChem BioAssay)
